Assay [1] is described as follows: qHTS RealTime-Glo MT Cell Viability Assay in HEK293 cells - 16 hour (AID 1224872). For activity change, negative = cytotoxicity: top concentration of the series differs between compounds. Note: nearly all actives have a fitted effect of over 50% in size. Note: potency is the fitted concentration of half-maximal effect. The gist of the method: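 HEK293 cells seeded with NanoLuc/prosubstrate reagent, rested 5 h at 37 C, then dosed and kept at 37 C up to 40 h. Nonlytic real-time luminescence from viable cells read at 0, 8, 16, 24, 32 and 40 h.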
Assay [2] in a line: qHTS RealTime-Glo MT Cell Viability Assay in HepG2 cells - 8 hour (AID 1224873). Note: nearly all actives have a fitted effect of over 55% in size. Note: potency is the fitted concentration of half-maximal effect. The method in brief:
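HepG2 cells mixed with RealTime-Glo MT reagents (NanoLuc plus cell-permeant prosubstrate) were seeded at 600 cells/well, incubated 5 h at 37 C/5% CO2, then pinned with compounds in DMSO; nonlytic luminescence tracked viability during 40 h treatment.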

A short description of assay [3]: qHTS RealTime-Glo MT Cell Viability Assay in HEK293 cells - 40 hour (AID 1224874). Note: nearly all actives have a fitted effect of over 50% in size. Note: potency is the fitted concentration of half-maximal effect. The note with it: RealTime-Glo luminescence; max response: stronger effect = lower value. The gist of the method: (§1)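 HEK293 + NanoLuc + prosubstrate, 600 cells/well; 5 h, 37 C/5% CO2; compound 23 nL in DMSO by pintool; 37 C; luminescence read at 0, 8, 16, 24, 32 and 40 h time points.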
Assay [4] is described as follows: A CellTox Green Cytotoxicity Assay to monitor cytotoxicity in HEK293 cells - 24 hour (AID 1224875). For activity change: series mostly up to about 77 µM. Note: nearly all actives have a fitted effect of over 45% in size. Note: potency is the fitted concentration of half-maximal effect. The method in brief: (§2)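 Tox21 screen in HEK293: membrane-impermeant cyanine dye fluoresces on binding dead-cell DNA; compound pinned 5 h post-seeding, plates held at 37 C, signal read repeatedly through 40 h.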
Assay [5] is described as follows: A CellTox Green Cytotoxicity Assay to monitor cytotoxicity in HepG2 cells - 16 hour (AID 1224876). Note: nearly all actives have a fitted effect of over 45% in size. Note: potency is the fitted concentration of half-maximal effect. The method in brief:
(§3)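 Measurements at 0, 8, 16, 24, 32 and 40 h of treatment captured CellTox Green fluorescence in HepG2 cells that had been co-plated with reagent and preincubated 5 h at 37 C/5% CO2.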

The nature of assay [6]: qHTS RealTime-Glo MT Cell Viability Assay in HepG2 cells - 32 hour (AID 1224877). Note: nearly all actives have a fitted effect of over 55% in size. Note: potency is the fitted concentration of half-maximal effect. The gist of the method:
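HepG2 cells (600/well) were dispensed with RealTime-Glo reagents, incubated 5 h at 37 °C, then treated with compounds in DMSO for up to 40 h. Nonlytic NanoLuc luminescence reflecting viable cells was read at each stated time point.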

The nature of assay [7]: A CellTox Green Cytotoxicity Assay to monitor cytotoxicity in HepG2 cells - 24 hour (AID 1224878). Note: nearly all actives have a fitted effect of over 45% in size. Note: potency is the fitted concentration of half-maximal effect. The gist of the method: as §3
Assay [8] is described as follows: qHTS RealTime-Glo MT Cell Viability Assay in HEK293 cells - 0 hour (AID 1224880). Note: top concentration of the series differs between compounds; nearly all actives have a fitted effect of over 45% in size. The gist of the method: as §1
Assay [9] in a line: A CellTox Green Cytotoxicity Assay to monitor cytotoxicity in HEK293 cells - 32 hour (AID 1224881). Note: nearly all actives have a fitted effect of over 40% in size. Note: potency is the fitted concentration of half-maximal effect. The gist of the method:
as §2

The nature of assay [10]: A CellTox Green Cytotoxicity Assay to monitor cytotoxicity in HepG2 cells - 40 hour (AID 1224879). Note: nearly all actives have a fitted effect of over 40% in size. Note: potency is the fitted concentration of half-maximal effect. The gist of the method: as §3

Consider 17 compounds from PubChem BioAssay (Tox21).

The structures appear in SMILES notation. Where “and” joins values, the source holds several entries; their conditions need not be identical. Equal entries are not always repeated. Inconclusive results are not listed. More than one record can exist for a structure, and the calls need not agree. Calls of active or inactive are those of the source. Calls come from the whole dose curve; as a rule, active = well fitted curve in the direction sought with a large enough effect in the repeat runs; inconclusive = weak or mixed curves; inactive = no such curve, though single readings can be large; an effect the other way counts as inactive or inconclusive.
% is set by controls: 0 for no effect and ±100 for the full control effect.

As to `CC(=O)CC(c1ccccc1)c1c(O)c2ccccc2oc1=O` (stereo not drawn), the Potency result in [1], in assay [2], in [4], in assay [5], in [6] and in assay [7] was “inactive” in each case. Further, the Potency result in [8] and in assay [9] was “inactive” throughout. Also, the max response in assay [3] was 5.95% (inactive) [middle of 4 runs].

Turning to `CN(C)C(=O)Nc1ccc(Cl)c(Cl)c1`, the Potency result in [1], in assay [2], in assay [4], in [5], in assay [6] and in assay [7] was “inactive” throughout. Further, the Potency entry in assay [8] and in [9] was “inactive” in each case. The max response in assay [3] is -20.7% (inactive).

Turning to `Cc1cc(=O)oc2cc(O)ccc12`, the Potency entry in assay [1], in [2], in assay [4], in assay [5], in [6] and in assay [7] was “inactive” in each case. In addition, the Potency entry in assay [8] and in [9] was “inactive” in each case. Moreover, in assay [3], the max response is -14.5% (inactive) and -7.95% (inactive) and -6.84% (inactive).

Consider `NC(=O)n1c(O)c(C(=O)c2cccs2)c2cc(Cl)ccc21`, for which the Potency entry in assay [1], in assay [2], in assay [4], in [5], in assay [6] and in assay [7] was “inactive” in each case. In addition, in assay [9], the Potency result was “inactive”. The max response in [3] is 3.23% (inactive).

`COc1ccc(CN(CCN(C)C)c2ccccn2)cc1`: the Potency result in assay [4], in assay [5], in [7], in assay [10] and in [9] was “inactive” in each case.

For `C1=CC2C3C=CC(C3)C2C1` (stereo not drawn), the Potency result in assay [1], in assay [2], in assay [5], in [6], in assay [7] and in [8] was “inactive” in each case. Moreover, the max response in assay [3] was 0.978% (inactive).

As to `Nc1ccc2c(c1)CN1C(=O)c3ccccc3C1=N2`, the viability change, negative = cytotoxic in [2] was -9.67% [at 15.8 µM] (inactive). Moreover, the Potency in [3] is 3.69 µM (active); in assay [4] it was 10.4 µM (active); in assay [5], 10.4 µM (active); in [7], 10.4 µM (active); in assay [9], 10.4 µM (active). For the same compound, in assay [6], the activity change, negative = cytotoxic was -0.629% [at 15.8 µM] (inactive). Moreover, in [8], the activity change, negative = cytotoxicity is 5.64% [at 15.8 µM] (inactive).

`CC(C)c1c(C(=O)Nc2ccccc2)c(-c2ccccc2)c(-c2ccc(F)cc2)n1CC[C@@H](O)C[C@@H](O)CC(=O)O`: the Potency entry in assay [1], in [2], in assay [4], in assay [5], in [6] and in [8] was “inactive” throughout. Also, in assay [9], the Potency entry was “inactive”. In addition, the max response in assay [3] is -21% (inactive). In addition, in assay [7], the Potency was 2.98 µM (active) and 45.8 µM (active) and 4.77 µM (active).

In the case of `Nc1ccc(O)c([N+](=O)[O-])c1`, the Potency result in [1], in [2], in assay [4], in assay [5], in assay [6] and in [7] was “inactive” in each case. Besides, the Potency entry in [9] is “inactive”.

`CC1(C)O[C@@H]2C[C@H]3[C@@H]4CCC5=CC(=O)C=C[C@]5(C)[C@@]4(F)[C@@H](O)C[C@]3(C)[C@]2(C(=O)CO)O1`: the Potency entry in [1], in [2], in [5], in assay [6], in assay [7] and in assay [8] was “inactive” in each case. For the same compound, the max response in [3] is -22.1% (inactive) and -11.6% (inactive) and -2.14% (inactive). Moreover, in assay [9], the Potency entry was “inactive and 9.52 µM (active)”.

As to `CCN(Cc1c(F)cccc1Cl)c1c([N+](=O)[O-])cc(C(F)(F)F)cc1[N+](=O)[O-]`, the results for the Potency in assay [1] and in assay [3] were 27.5 µM (active) and 54.9 µM (active), respectively. The Potency result in [4], in assay [5], in [6], in assay [7], in [8] and in assay [9] was “inactive” throughout.

Consider `COc1ccc2cc(S(=O)(=O)N[C@H](CC(=O)N[C@H](Cc3ccc(CN4[C@H](C)CCC[C@@H]4C)cc3)C(=O)N(C)C(C)C)c3ccc4c(c3)OCO4)ccc2c1`, for which the Potency is 46.3 µM (active) in assay [1]; 52 µM (active) in assay [2]; 26.1 µM (active) in assay [3]; 52 µM (active) in assay [5]; 52 µM (active) in [6]; 52 µM (active) in [7]. The Potency in [10] and in assay [9] was 52 µM (active) each time. The Potency result in assay [8] was “inactive”.

In the case of `COc1ccc(C(Cl)=C(c2ccc(OC)cc2)c2ccc(OC)cc2)cc1`, the Potency result in assay [1], in [4], in [5], in assay [6], in assay [7] and in assay [8] was “inactive” throughout. In addition, the Potency result in assay [9] is “inactive”. For the same compound, the max response in assay [3] is -17.7% (inactive).

For the compound `CC1(C)S[C@@H]2[C@H](NC(=O)[C@H](N)c3ccccc3)C(=O)N2[C@H]1C(=O)O`, the Potency entry in assay [4], in [5], in assay [7] and in [9] was “inactive” in each case.

For `CN[C@H]1CC[C@@H](c2ccc(Cl)c(Cl)c2)c2ccccc21`, the Potency was 23.9 µM (active) in assay [3], 19 µM (active) in assay [5], 23.9 µM (active) in assay [6] and 19 µM (active) in assay [7].

With `Nc1c(N=Nc2ccc(-c3ccc(N=Nc4cc(S(=O)(=O)O)c5ccccc5c4N)cc3)cc2)cc(S(=O)(=O)O)c2ccccc12`, the Potency is 38.9 µM (active) in assay [1], 38.9 µM (active) in assay [2] and 48.9 µM (active) in assay [6]. Further, the Potency entry in assay [4], in assay [5], in assay [7], in assay [10] and in assay [9] was “inactive” in each case.

In the case of `C1CCC(C(CC2CCCCN2)C2CCCCC2)CC1` (stereo not drawn), the Potency was 19 µM (active) in assay [1]; 21.3 µM (active) in assay [2]; 10.7 µM (active) in [3]; 21.3 µM (active) in assay [4]; 12 µM (active) in assay [5]; 5.35 µM (active) in assay [6]. The Potency in assay [7] was 9.52 µM (active); in assay [9], 19 µM (active).
